For orientation: AC50 means the concentration giving half of the maximal activity seen.

Values joined by “and” are separate entries in the source; they are usually repeats but may differ in a detail not shown here. Equal entries are not always repeated. Some compounds were tested as several samples or in several runs, with calls that do not always agree. Active and inactive are the calls of the source. Rule for the calls: active = hit-call score of the fitted dose curve at least 0.9, where 1 is the maximum; inactive = score below 0.9.

Drawing on PubChem BioAssay (EPA / NIEHS), this text covers AC50 and outcome for twelve compounds.

The nature of test [1]: ATG_PBREM_CIS: Attagene CIS-FACTORIAL HepG2 Assay for human Phenobarbital-responsive Enhancer Module (PBREM) (AID 2282955). Conditions: HepG2 PBREM cis-reporter, Attagene multiplexed transcription; actives raise or lower the signal. In outline: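 Transfected liver-derived HepG2 cells exposed 24 h; PBREM reporter transcript quantified via RT-PCR and capillary electrophoresis, with activity in either direction referenced to DMSO.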

The target of test [2] is Paired box protein Pax-6 (Homo sapiens) (UniProt P26367). In words: ATG_Pax6_CIS: Attagene CIS-FACTORIAL HepG2 Assay for human Paired Box 6 (PAX6) (AID 2282956). Particulars: HepG2 CIS-FACTORIAL PAX6 reporter transcription, RNA readout; actives raise or lower the signal. In short, it runs like this:
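HepG2 cells transiently transfected with cis-promoter-driven multiplexed reporter units sensing endogenous transcription factor activity; 24 h chemical exposure. Reporter mRNA quantified by RT-PCR, 6-FAM labelling, HpaI digestion and capillary electrophoresis; bidirectional fit versus DMSO baseline.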

Test [3] in a line: ATG_PXRE_CIS: Attagene CIS-FACTORIAL HepG2 Assay for human Pregnane X Receptor Element (PXRE) (AID 2282957). Particulars: HepG2 Attagene CIS-FACTORIAL PXRE reporter, mRNA; actives raise or lower the signal. In outline: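 Cells: HepG2, transiently transfected reporter units under cis promoter control. Exposure: 24 h. Detection: reporter mRNA via RT-PCR/CE fluorescence; bidirectional fitting, DMSO-referenced.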

Test [4] in a line: ATG_PPRE_CIS: Attagene CIS-FACTORIAL HepG2 Assay for human Peroxisome Proliferator-activated Response Element (PPRE) (AID 2282958). Conditions: HepG2 PPRE cis-element reporter, Attagene transcription factor profiling; actives raise or lower the signal. In outline:
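Measured endpoint: PPRE-controlled reporter mRNA, detected by RT-PCR and capillary electrophoresis fluorescence, from transiently transfected HepG2 cells 24 h after dosing. Curves fitted in both directions using DMSO baseline.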

Test [5] is described as follows: ATG_RORE_CIS: Attagene CIS-FACTORIAL HepG2 Assay for human RAR-related Orphan Receptor Element (RORE) (AID 2282959). Conditions: HepG2 Attagene cis-factorial RORE reporter, mRNA; actives raise or lower the signal. In outline:
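Transiently transfected HepG2 reporter cells were treated 24 h. Reporter transcripts were detected by RT-PCR and capillary electrophoresis, with bidirectional fitting against DMSO.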

Test [6] can be described thus: ATG_Sox_CIS: Attagene CIS-FACTORIAL HepG2 Assay for human SRY-box transcription factor (SOX) (AID 2282960). Conditions: HepG2 Attagene cis-factorial SOX reporter, mRNA; actives raise or lower the signal. In short, it runs like this:
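Gain- or loss-of-signal endpoint, fitted bidirectionally with DMSO as negative control. Based on reporter mRNA from transfected HepG2 cells harvested 24 h post-treatment and quantified via RT-PCR and capillary electrophoresis.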

In test [7] the target is Transcription factor Sp1 (Homo sapiens) (UniProt P08047). In words: ATG_Sp1_CIS: Attagene CIS-FACTORIAL HepG2 Assay for human Specificity Protein 1 (Sp1) (AID 2282961). Particulars: HepG2 Sp1 cis-reporter transcription, actives raise or lower the signal. In short, it runs like this:
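Endpoint reflects endogenous Sp1 transcriptional activity, not an exogenous fusion protein: HepG2 cells with transfected cis-regulated reporters, 24 h dosing, RT-PCR/capillary electrophoresis mRNA read-out, DMSO-normalised bidirectional fit.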

Test [8] is described as follows: ATG_SREBP_CIS: Attagene CIS-FACTORIAL HepG2 Assay for human Sterol Regulatory Element Binding (SREBP) (AID 2282962). Particulars: HepG2 Attagene cis-factorial SREBP reporter, mRNA; actives raise or lower the signal. In outline:
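HepG2 cells transiently transfected with multiplexed cis-promoter reporter units sensing endogenous transcription factors; reporter mRNA measured 24 h after dosing by RT-PCR, 6-FAM labeling, HpaI digestion and capillary electrophoresis. Bidirectional fit versus DMSO.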

Test [9] addresses Signal transducer and activator of transcription 3 (Homo sapiens) (UniProt P40763). In words: ATG_STAT3_CIS: Attagene CIS-FACTORIAL HepG2 Assay for human Signal Transducer and Activator of Transcription 3 (STAT3) (AID 2282963). Particulars: HepG2, Attagene cis-factorial STAT3 reporter transcription; actives raise or lower the signal. In short, it runs like this: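 Endogenous STAT3-responsive cis-element activity was read in transiently transfected HepG2 cells after 24 h treatment. Reporter transcripts were quantified via RT-PCR and capillary electrophoresis, with DMSO as negative control and bidirectional curve fitting.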

Test [10] can be described thus: ATG_TA_CIS: Attagene CIS-FACTORIAL HepG2 Assay for human TA Basal Promoter (AID 2282964). Particulars: HepG2 Attagene CIS-factorial TA basal promoter reporter; actives raise or lower the signal. In short, it runs like this: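 Background-control readout: TA basal promoter reporter mRNA, fitted in both directions relative to DMSO. Measured by RT-PCR and capillary electrophoresis 24 hours after treating HepG2 human liver cells transiently carrying multiplexed cis-regulated reporter constructs.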

Chain of Paired box protein Pax-6 (Homo sapiens) (P26367 whole entry, looked up): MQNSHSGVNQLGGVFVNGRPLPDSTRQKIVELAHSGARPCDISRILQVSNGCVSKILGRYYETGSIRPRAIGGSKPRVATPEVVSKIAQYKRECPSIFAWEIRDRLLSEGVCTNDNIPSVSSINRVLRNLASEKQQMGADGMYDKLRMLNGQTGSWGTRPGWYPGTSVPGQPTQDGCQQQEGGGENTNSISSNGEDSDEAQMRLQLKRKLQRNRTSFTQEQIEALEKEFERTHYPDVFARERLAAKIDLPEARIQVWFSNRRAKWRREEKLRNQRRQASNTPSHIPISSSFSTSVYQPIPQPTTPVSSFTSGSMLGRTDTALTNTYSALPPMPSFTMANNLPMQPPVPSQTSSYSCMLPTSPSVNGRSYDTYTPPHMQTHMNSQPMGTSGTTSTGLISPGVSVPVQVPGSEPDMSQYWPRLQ
Chain of Signal transducer and activator of transcription 3 (Homo sapiens) (P40763 whole entry, looked up): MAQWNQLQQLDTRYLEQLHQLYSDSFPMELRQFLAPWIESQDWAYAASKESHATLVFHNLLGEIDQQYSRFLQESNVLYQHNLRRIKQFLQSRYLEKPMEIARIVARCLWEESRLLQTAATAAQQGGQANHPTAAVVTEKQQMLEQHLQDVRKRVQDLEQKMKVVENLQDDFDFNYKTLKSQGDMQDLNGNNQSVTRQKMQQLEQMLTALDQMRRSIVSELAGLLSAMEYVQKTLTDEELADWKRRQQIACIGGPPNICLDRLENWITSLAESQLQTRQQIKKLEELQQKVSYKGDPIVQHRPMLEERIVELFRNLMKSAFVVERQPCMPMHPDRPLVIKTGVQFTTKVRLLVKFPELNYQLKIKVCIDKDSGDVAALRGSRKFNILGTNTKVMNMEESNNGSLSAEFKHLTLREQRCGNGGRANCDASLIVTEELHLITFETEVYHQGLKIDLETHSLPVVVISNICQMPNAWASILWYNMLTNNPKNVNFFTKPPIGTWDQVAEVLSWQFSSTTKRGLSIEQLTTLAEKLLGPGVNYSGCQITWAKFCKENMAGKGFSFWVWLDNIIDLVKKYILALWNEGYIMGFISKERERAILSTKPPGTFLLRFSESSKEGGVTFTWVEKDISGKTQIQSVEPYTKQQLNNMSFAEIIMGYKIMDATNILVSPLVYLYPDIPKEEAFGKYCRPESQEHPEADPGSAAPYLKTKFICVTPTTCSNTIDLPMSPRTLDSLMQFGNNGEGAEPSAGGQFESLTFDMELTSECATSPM
Chain of Transcription factor Sp1 (Homo sapiens) (P08047 whole entry, looked up, the tested form may be a part): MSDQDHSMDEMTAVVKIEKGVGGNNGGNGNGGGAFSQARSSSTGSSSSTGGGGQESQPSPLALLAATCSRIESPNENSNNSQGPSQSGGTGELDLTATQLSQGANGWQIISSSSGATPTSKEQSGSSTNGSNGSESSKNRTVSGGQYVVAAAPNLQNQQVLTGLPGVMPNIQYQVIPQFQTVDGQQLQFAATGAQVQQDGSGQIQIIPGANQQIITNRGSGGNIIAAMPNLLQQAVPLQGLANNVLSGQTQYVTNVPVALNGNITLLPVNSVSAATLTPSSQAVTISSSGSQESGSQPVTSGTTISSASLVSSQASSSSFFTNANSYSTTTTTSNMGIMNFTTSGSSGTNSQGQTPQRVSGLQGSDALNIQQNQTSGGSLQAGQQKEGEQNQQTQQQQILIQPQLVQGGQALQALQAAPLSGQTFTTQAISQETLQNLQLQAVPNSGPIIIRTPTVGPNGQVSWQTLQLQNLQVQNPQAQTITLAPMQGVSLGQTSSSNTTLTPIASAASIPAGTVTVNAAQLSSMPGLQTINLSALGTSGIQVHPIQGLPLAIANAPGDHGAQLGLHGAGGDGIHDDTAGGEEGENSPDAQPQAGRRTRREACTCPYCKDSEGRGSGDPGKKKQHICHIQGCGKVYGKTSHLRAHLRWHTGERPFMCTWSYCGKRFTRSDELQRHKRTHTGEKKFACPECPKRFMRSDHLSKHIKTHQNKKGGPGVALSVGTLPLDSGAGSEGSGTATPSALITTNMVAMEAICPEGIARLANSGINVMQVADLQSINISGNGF

Take `CC(C)N(C(=O)COc1nnc(C(F)(F)F)s1)c1ccc(F)cc1`: the results for the half-maximal activity concentration (AC50) in [1] and in test [3] were 11.5 µM (active) and 7.54 µM (active), respectively. The result in test [2], in test [4], in test [5], in test [6], in test [7] and in test [8] was inactive. Besides, the compound was classed as inactive in test [9] and in test [10].

`O=C(Nc1ccccc1)Nc1cnns1`: the result in test [1], in test [4], in test [5], in [9] and in test [10] was inactive. Further, the AC50 in [2] was 85 µM (active); in [3], 66.5 µM (active); in test [6], 50 µM (active); in test [7] it was 21.1 µM (active); in [8], 50 µM (active).

As to `CC(C)(C)C(O)C(Oc1ccc(Cl)cc1)n1cncn1` (stereo unspecified), the half-maximal activity concentration (AC50) was 2.82 µM (active) and 5.04 µM (active) and 7.04 µM (active) in [1]; 1.27 µM (active) [middle of 6 runs] in [3]; 48.7 µM (active) and 23.2 µM (active) and 24 µM (active) in test [8]. Also, the outcome in [1], in test [2], in test [5], in [6], in test [7] and in test [8] was inactive. Besides, the compound was classed as inactive in test [9] and in test [10].

For the compound `CCOC1Oc2ccc(OS(C)(=O)=O)cc2C1(C)C` (stereo unspecified), the half-maximal activity concentration (AC50) was 34 µM (active) in [1], 5.08 µM (active) in [3] and 30.8 µM (active) in test [4]. For the same compound, the call in test [2], in [5], in test [6], in test [7], in [8] and in [9] was inactive. Further, the compound was classed as inactive in [10].

Regarding `COC(=O)c1ccccc1CS(=O)(=O)NC(=O)Nc1nc(OC)cc(OC)n1`, the outcome in test [1], in test [2], in test [3], in test [4], in test [5] and in test [6] was inactive. In addition, the compound was classed as inactive in [7], in [8], in test [9] and in test [10]. Further, the AC50 in test [3] was 33.9 µM (active).

For `O=C1c2ccccc2C(=O)N1SC(Cl)(Cl)Cl`, the result in test [1], in test [2], in test [4], in [5], in [6] and in test [7] was inactive. For the same compound, the outcome in test [8], in test [9] and in [10] was inactive. In addition, the concentration at half-maximal activity (AC50) in test [3] is 15.8 µM (active).

On to `CC1(c2ccc(Oc3ccccc3)cc2)OC(=O)N(Nc2ccccc2)C1=O` (stereo unspecified), for which the result in test [1], in test [2], in test [5], in test [6], in [7] and in test [8] was inactive. Besides, the outcome in [9] and in test [10] was inactive. Moreover, the values for the AC50 in [3] and in test [4] were 2.24 µM (active) and 1.21 µM (active), respectively.

For the compound `CCCN(CCOc1c(Cl)cc(Cl)cc1Cl)C(=O)n1ccnc1`, the concentration at half-maximal activity (AC50) is 2.92 µM (active) in test [1]; 828 nM (active) and 60.9 µM (active) in [3]; 4.43 µM (active) in test [7]; 11.1 µM (active) in [8]. Also, the result in test [1], in [2], in [4], in test [5], in [6] and in [7] was inactive. Moreover, the call in test [8], in test [9] and in test [10] was inactive.

For the compound `Cc1cc(C)nc(NC(=O)NS(=O)(=O)c2ccccc2C(=O)OC2COC2)n1`, the result in test [1], in [2], in test [3], in [4], in test [5] and in test [6] was inactive. Besides, the call in [7], in [9] and in [10] was inactive. In [8], the AC50 is 81.9 µM (active).

On to `Oc1cc(Cl)ccc1Oc1ccc(Cl)cc1Cl`, for which the AC50 in test [1] is 2.91 µM (active) and 3.38 µM (active) and 17.3 µM (active); in test [2], 13.9 µM (active) and 8.6 µM (active); in test [3], 2.98 µM (active) [middle of 7 runs]; in test [5] it was 12.7 µM (active) and 15.1 µM (active) and 15.8 µM (active); in [6], 11.1 µM (active) and 10.3 µM (active); in [10], 17.4 µM (active). Also, the outcome in test [1], in test [2], in [3], in test [4], in [5] and in test [6] was inactive. The result in test [7], in test [8], in test [9] and in test [10] was inactive.

`CNC(=O)Oc1cccc(N=CN(C)C)c1`: the result in [1], in test [2], in [3], in test [6], in test [7] and in [9] was inactive. The outcome in test [10] was inactive. Besides, the figures for the concentration at half-maximal activity (AC50) in test [4], in test [5] and in test [8] were 32.7 µM (active), 90.4 µM (active) and 84.6 µM (active), respectively.

For `COc1cc(OC)nc(NC(=O)NS(=O)(=O)c2cc(NC=O)ccc2C(=O)N(C)C)n1`, the result in test [1], in test [2], in [4], in test [5], in test [6] and in [7] was inactive. Moreover, the compound was called inactive in test [8], in test [9] and in [10]. The AC50 in test [3] is 17.1 µM (active).
